Records with an inconclusive call do not appear. The source made the active and inactive calls. Calls follow the shape of the full dose curve.
% is scaled to controls: 0 for no effect and ±100 for the full control effect.

The nature of this experiment: Confirmatory qHTS for VERO E6 Cytotoxicity Assay: Counterscreen for SARS-CoV-2 CPE Assay (AID 1508605). Also: nearly all actives have a fitted effect of over 60% in size. The settings on record: cell viability luminescence; series mostly up to 20 µM; activity change, negative = cytotoxic: at the top concentration.
Consider `CN(C)[C@@H](CCOc1cccc2ccccc12)c1ccccc1`, for which the “activity change, negative = cytotoxic” value is -26.2% (inactive).
Consider `CN1CCC(=C2c3ccccc3CCc3sccc32)CC1`, for which the “activity change, negative = cytotoxic” value is -16% (inactive).
For `CN(C)CCOC(c1ccccc1)c1ccc(Br)cc1` (stereo not drawn), the “activity change, negative = cytotoxic” value was -10.1% (inactive).

The record behind these values is PubChem BioAssay (NCATS).
